Among all 1,500 compounds or so, about 460 (31%) were called active. Another 1% or so got no clear call; they are omitted. Only a sample is shown. Entries with a potency or affinity are not part of this list. Unmarked numbers belong to inactive results.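 Rule for the calls: active = curve reaches 40% activation over neutral controls at an AC40 no higher than the top valid tested concentration; inconclusive = no clear call, values can overlap the other calls; inactive = signal moving opposite to the expected increase, and the rest.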

The nature of the assay: activators of glucose-dependent insulin secretion, dose response, cell-based, INS-1E, Gaussia luciferase, luminescence, cherry-pick, set 2 (AID 977607).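 Note: 0% = median of the plate neutral control wells.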 To be noted: INS-1E GLuc insulin secretion reporter, 2-3 h, hits give high values.
[1] abbreviates: at 35 µM, 100% = signal doubled over neutral wells unless noted.

Turning to `CCc1nc(N)nc(N)c1-c1ccc(Cl)c(N=[N+]=[N-])c1`, the max activation (at 0.046 µM, 100% = signal doubled over neutral wells) is -14.5% and the max activation (at 1.2 µM, 100% = signal doubled over neutral wells) is -22.8%.
As for `Cc1ccc(-c2csc(NC(=O)CCCc3cccs3)n2)cc1`, the max activation under setting [1] is 22% [at 0.42 µM, 100% = signal doubled over neutral wells].
On the same count and under the same terms, to `CCCc1nc2n[nH]c(N)c2c2c1COC(C)(C)C2` belongs 19.9%.
For the molecule `COc1ccc(CN(C)C(=O)COc2cccc(-n3cnnn3)c2)cc1OC`, the max activation under setting [1] was 25.6%.
`COc1ccccc1CNS(=O)(=O)c1cc(-c2cc(C)no2)ccc1C(C)C`: the max activation under setting [1] is -29.2%.
The same measure, in the same setting: to `COc1ccc(-c2cc(C(=O)N3CCCCCC3)no2)cc1OC` belongs -22% [at 3.8 µM, 100% = signal doubled over neutral wells]; to `COCCNC(=O)c1ccc(N(C)S(=O)(=O)c2ccc(OC)c(OC)c2)cc1`, 19.5% [at 0.005 µM, 100% = signal doubled over neutral wells]; to `O=C(N/N=C/c1cc(Cl)ccc1O)c1ccc(Br)cc1`, -24.4% [at 3.8 µM, 100% = signal doubled over neutral wells].
The same measure, in the same setting: to `C=CCc1cccc(/C=N/NC(=O)CCC(=O)Nc2ccc(C)cc2)c1O` belongs -34.3%.
Take `Cc1nc2ccccc2c(=O)n1/N=C/c1ccc(N(C)C)cc1`: under setting [1], the max activation was -10.6% [at 1.2 µM, 100% = signal doubled over neutral wells].
On the same count and under the same terms, to `CCc1nc2c(OCCC3CCCCC3)cccn2c1N(C)C(=O)c1ccco1` belongs -35%; to `Cc1ccccc1CN(C)Cc1cc(=O)oc2c(C)c(C)ccc12`, -33.3%; to `O=C(c1ccccc1)N(C(=O)c1ccccc1)N1CCCC1`, 28.2% [at 0.046 µM, 100% = signal doubled over neutral wells].
Still for that read-out and setting: to `O=C(O)CCN1c2ccccc2Sc2ccccc21` belongs -23% [at 3.8 µM, 100% = signal doubled over neutral wells].
For `O=C(CCc1ccccc1)NNC(=O)COc1ccccc1Cl`, the max activation under setting [1] was 22.3% [at 0.42 µM, 100% = signal doubled over neutral wells].
With `COc1ccc(/C=N/Nc2ncnc3c2[nH]c2ccccc23)c(OC)c1OC`, the max activation under setting [1] is -28.4% [at 0.005 µM, 100% = signal doubled over neutral wells].
Take `c1ccc2c(N3CCCCC3)nc(N3CCCC3)nc2c1`: the max activation under setting [1] is 34.7%.
On the same count and under the same terms, to `O=S(=O)(N1CCOCC1)n1c(Cc2ccccc2)nc2ccccc21` belongs -18.5% [at 0.046 µM, 100% = signal doubled over neutral wells]; to `CCOC(=O)C1CCCN(C(=O)c2cccnc2Oc2ccccc2)CC1` (stereo not drawn), 48.6% [at 1.2 µM, 100% = signal doubled over neutral wells].
Same read-out and setting: for `COc1ccc(CCNCc2cc3ccc(C)cc3[nH]c2=O)cc1OC` the value was 20.9% [at 11 µM, 100% = signal doubled over neutral wells]; for `COC(=O)[C@]1(Cc2ccccc2)N[C@H](CN(C)C(=O)Nc2ccc(C)cc2)[C@@H]2C(=O)N(C)C(=O)[C@@H]21`, -13.8% [at 11 µM, 100% = signal doubled over neutral wells].
Still for that read-out and setting: to `O=C(Nc1ccc(S(=O)(=O)N2CCOCC2)cc1)c1ccc(=O)[nH]c1` belongs -14.6% [at 0.046 µM, 100% = signal doubled over neutral wells]; to `O=C(NCc1ccc(Cl)cc1)c1cc(=O)[nH]c2ccc(S(=O)(=O)N3CCOCC3)cc12`, 27.5% [at 0.005 µM, 100% = signal doubled over neutral wells]; to `CCN(Cc1ccccc1)S(=O)(=O)c1ccccc1Br`, -30.7%.
As to `CC/C(O)=C1\C(=O)CC(C)(C)CC1=Nc1ccccc1C`, the max activation under setting [1] was -12.4% [at 0.046 µM, 100% = signal doubled over neutral wells].
Same read-out and setting: for `CCc1onc(C)c1C(=O)Nc1ccc(N2CCOCC2)cc1` the value was -20.7% [at 11 µM, 100% = signal doubled over neutral wells]; for `CCCC(=O)Nc1ccc(N2CCN(S(C)(=O)=O)CC2)cc1`, -16% [at 11 µM, 100% = signal doubled over neutral wells]; for `CCn1c(C)nc2cc(S(=O)(=O)C(F)(F)F)ccc21`, -18% [at 0.135 µM, 100% = signal doubled over neutral wells].
The same measure, in the same setting: to `COC(=O)c1scc(C)c1NC(=O)CC1NCCNC1=O` (stereo not drawn) belongs -9.21% [at 0.0016 µM, 100% = signal doubled over neutral wells]; to `O=C(O)c1ccc(S(=O)(=O)NCc2ccc3c(c2)OCO3)cc1`, -14.4% [at 0.42 µM, 100% = signal doubled over neutral wells].
The same measure, in the same setting: for `O=C(c1ccc2c(c1)OCO2)N1CCN(S(=O)(=O)c2ccccc2)CC1` the value was -16.9% [at 0.42 µM, 100% = signal doubled over neutral wells].
Regarding `COc1ccc(S(=O)(=O)N(C)c2ccc(C(=O)NCC3CCCO3)cc2)cc1OC` (stereo not drawn), the max activation under setting [1] was -7.27% [at 1.2 µM, 100% = signal doubled over neutral wells].
Same read-out and setting: for `CC(=O)c1cccc(Nc2ncnc3ccc(Br)cc23)c1` the value was -20.3% [at 0.0016 µM, 100% = signal doubled over neutral wells].
The same measure, in the same setting: to `COC(=O)COc1ccc(C)cc1-n1nc2ccccc2n1` belongs 22.5%.
The same measure, in the same setting: to `COc1cccc(-c2nnn(CC(=O)O)n2)c1` belongs -16%; to `CCOc1cc(C(=O)N(C)CC(=O)Nc2cccc3ccccc23)ccc1OC`, 18.1% [at 11 µM, 100% = signal doubled over neutral wells].
Consider `CN(C)S(=O)(=O)c1cccc(-c2csc(N/N=C/c3ccco3)n2)c1`, for which the max activation under setting [1] is -17.2% [at 3.8 µM, 100% = signal doubled over neutral wells].
On the same count and under the same terms, for `CCc1cccc(NC(=O)C2CCCN2S(=O)(=O)c2ccc3c(c2)n(C)c(=O)c(=O)n3C)c1` (stereo not drawn) the value was -17.8%; for `CCOc1cc(OCC)cc(C(=O)Nc2cccnc2)c1`, 14.6% [at 1.2 µM, 100% = signal doubled over neutral wells]; for `C=C1[C@@H](O)[C@H](CC(C)C)N(Cc2ccccc2Br)S1(=O)=O`, -22.8%.
Regarding `COc1ccc(-n2c(-c3ccc(Cl)cc3)c[nH]c2=S)cc1`, under setting [1], the max activation was 14.5%.
In the case of `CCCOc1ccc(/C=N/NC(=O)C(=O)Nc2ccccn2)cc1`, under setting [1], the max activation was 19.6%.
Same read-out and setting: for `CC(C)CCC(O)(CCC(C)C)C(=O)NN1CCCCC1` the value was 26.3% [at 0.015 µM, 100% = signal doubled over neutral wells]; for `O=c1cc(Cl)[nH]c(=O)n1Cc1ccccc1`, -18% [at 0.135 µM, 100% = signal doubled over neutral wells]; for `Cc1cc(C(=O)Nc2cccc(O)c2)c(C)o1`, 50.1% [at 0.135 µM, 100% = signal doubled over neutral wells].
On the same count and under the same terms, for `Cc1ccc(NC(=O)c2ccccc2-c2ccccc2C(=O)O)cc1C` the value was -15.4% [at 0.046 µM, 100% = signal doubled over neutral wells].
Still for that read-out and setting: for `CCCn1nc(C(=O)NC2CC2)c2ccccc2c1=O` the value was -11.7% [at 0.135 µM, 100% = signal doubled over neutral wells]; for `CCCn1nc(C(=O)NC2CCCC2)c2ccccc2c1=O`, 14.9% [at 0.135 µM, 100% = signal doubled over neutral wells].
Consider `CCNc1nc(C)nc2c1oc1ccccc12`, for which, under setting [1], the max activation was 20.6% [at 11 µM, 100% = signal doubled over neutral wells].
Still for that read-out and setting: to `CC(C)Oc1cccc(C(=O)C2CCCN(C(=O)CCc3cnn(C)c3)C2)c1` (stereo not drawn) belongs -16.9% [at 0.0016 µM, 100% = signal doubled over neutral wells]; to `CCCCCCc1cc2cc(C(=O)Nc3cccc(OC)c3)c(=O)oc2cc1O`, -54.3% [at 1.2 µM, 100% = signal doubled over neutral wells]; to `Cc1ccnc(NC(=O)Nc2ccc(Br)cc2Cl)c1`, -16.6% [at 0.0016 µM, 100% = signal doubled over neutral wells].
Turning to `COCCn1c(=O)[nH]c2cc(C(=O)Nc3cc(OC)c(OC)c(OC)c3)ccc2c1=O`, the max activation under setting [1] is -21.3% [at 11 µM, 100% = signal doubled over neutral wells].
For `COc1ccc(Cl)cc1C(=O)Nc1cccc(-c2ccc3nncn3n2)c1`, the max activation under setting [1] is -16.9% [at 0.015 µM, 100% = signal doubled over neutral wells].
On the same count and under the same terms, to `COc1ccccc1C(OC(=O)c1cccs1)C(=O)NCC1CCCO1` (stereo not drawn) belongs -15.4% [at 0.015 µM, 100% = signal doubled over neutral wells].
For the molecule `Cc1cccc(C2N=C(N)Nc3nc4ccccc4n32)c1` (stereo not drawn), the max activation under setting [1] was -24% [at 0.005 µM, 100% = signal doubled over neutral wells].
On to `O=C(Cc1c[nH]c2ccccc12)N[C@@H](Cc1c[nH]c2ccccc12)C(=O)O`, for which the max activation under setting [1] was 39.3% [at 0.135 µM, 100% = signal doubled over neutral wells].

The values above are taken from PubChem BioAssay AID977607 (Broad Institute, 2014).
